# In the library only some 5.8% were active in any assay of this set; here they are far more common.
# TRPV1 PAM = HTS Assay for Compounds that Act as Potentiators of the Vanilloid Receptor 1. Transient receptor potential cation channel subfamily V member 1 (Homo sapiens), Q8NER1. TRPV1-expressing cells, Fluo-8 calcium influx, capsaicin EC20 potentiation. potentiation, % at 8.33 µM. 320,000 compounds, 0.02% hits. AID 540277, 2011; in the data active means potentiation above about 80%; inconclusive means between about 30% and that limit; further: 0% is about no effect
#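 Fluo-8 calcium influx in TRPV1-expressing cells, kinetic read (ex 480/em 520 nm). Compound added and read 3 min for agonist activity, followed by capsaicin at EC20 final and 2 min further read for enhancement.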
# TRPV1 agonist = HTS Assay for Compounds that Act as Agonists of the Vanilloid Receptor 1; AID 540275, 2011; TRPV1-expressing cells, Fluo-8 calcium influx, agonist mode; Transient receptor potential cation channel subfamily V member 1 (Homo sapiens), Q8NER1; activation, % at 8.33 µM; 320,000 compounds, 0.19% hits; in the data active means activation above about 80%; inconclusive means between about 30% and that limit; further: 0% is about no effect
#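 Fluo-8 calcium influx in TRPV1-expressing cells, kinetic read (ex 480/em 520 nm). Compound added and read 3 min for agonist activity, followed by capsaicin at EC20 final and 2 min further read for enhancement.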
# uPA surface inh = qHTS for Inhibitors of Cell Surface uPA Generation; cell surface uPA generation assay, qHTS; Potency, µM (highest dose often 38.3 µM), for inactives: at the top dose activity change, negative = inhibition, hits mostly inhibitors; 330,000 compounds, 0.31% hits; active means well fitted inhibition curve with a large enough effect; inconclusive means small, poorly fitted or top-dose-only effect; inactive means no such curve, though single readings can be large or run the other way; tested in mouse RAW 264.7 cells; further: potency means the concentration at half of the fitted maximal effect; on the % scale 0 is the no-effect control and ±100 the full control effect; nearly all actives have a fitted effect of over 55% in size
# Gal4-VP16 FLuc = VP16 counterscreen qHTS for inhibitors of ROR gamma transcriptional activity | Drosophila S2 Gal4-VP16 UAS-luciferase, luminescence, 20 h | Potency, µM (doses to about 53.6 µM), inactives show at the highest dose activity, negative = inhibition, usual class: inhibitors | 310,000 compounds, 3.5% hits | AID 2546, 2010;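 further: Gal4-VP16 expression switched on by copper sulfate through the metallothionein promoter; potency means the concentration at half of the fitted maximal effect; on the % scale 0 is the no-effect control and ±100 the full control effect; nearly all actives have a fitted effect of over 50% in size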
# RORgamma inh = qHTS for inhibitors of ROR gamma transcriptional activity | Potency, µM (titrated, usually from 53.6 µM), inactives show top-dose activity change, negative = inhibition, usual class: inhibitors | Drosophila S2 Gal4-RORgamma UAS-luciferase reporter, 20 h | AID 2551, 2010 | 310,000 compounds, 5.4% hits; further: potency means the concentration at half of the fitted maximal effect; on the % scale 0 is the no-effect control and ±100 the full control effect; nearly all actives have a fitted effect of over 60% in size
# Target sequence (P51450 whole entry, looked up, the tested form may be a part): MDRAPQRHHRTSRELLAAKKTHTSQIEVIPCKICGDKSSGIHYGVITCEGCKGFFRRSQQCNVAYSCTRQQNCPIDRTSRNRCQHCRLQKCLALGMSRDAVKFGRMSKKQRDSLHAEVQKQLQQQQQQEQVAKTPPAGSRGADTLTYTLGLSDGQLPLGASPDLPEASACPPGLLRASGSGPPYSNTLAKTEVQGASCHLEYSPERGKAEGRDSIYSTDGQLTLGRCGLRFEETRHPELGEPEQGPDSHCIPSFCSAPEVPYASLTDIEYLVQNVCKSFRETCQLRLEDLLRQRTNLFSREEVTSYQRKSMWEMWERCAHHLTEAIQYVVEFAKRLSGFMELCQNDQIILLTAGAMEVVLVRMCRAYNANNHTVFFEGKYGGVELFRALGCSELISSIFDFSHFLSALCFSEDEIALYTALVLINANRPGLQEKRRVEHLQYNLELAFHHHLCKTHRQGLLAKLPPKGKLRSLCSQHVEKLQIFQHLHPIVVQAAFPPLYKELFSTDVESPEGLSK
#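 Luminescence from a UAS-regulated Photinus luciferase reporter in stably transfected Drosophila Schneider cells is measured; decreased signal marks ROR gamma inhibition. Fusion expression is induced by 700 uM copper sulfate for 20 hr.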
# An asterisk follows results filed as active; i = inactive; ? = inconclusive; · = not tested or not shown; [ ] = remark or other dose. Unless noted, the call rests on the fitted dose curve; in most records, active means well fitted curve in the direction sought with a large enough effect; inconclusive means small, poorly fitted or top-dose-only effect, or another doubt; inactive means no such curve, though single readings can be large; an effect the other way counts as inactive or inconclusive.
SMILES,TRPV1 PAM,TRPV1 agonist,uPA surface inh,Gal4-VP16 FLuc,RORgamma inh
CCOc1ccc(Nc2ncnc3c2cnn3-c2ccccc2)cc1,-8,0,-2%,4%,?
Nc1cccc2c1C(=O)N(C(=O)/C=C/c1cccc(F)c1)C2=O,-8,30,-5%,22µM*,?
CCC1Oc2ccccc2N(CC(=O)NC2CC2)C1=O (stereo unspecified),7,3,0%,1%,-8%
CC(=O)c1ccc(NS(=O)(=O)c2ccc(CC(C)C)cc2)cc1,19,-11,·,10µM*,?
COc1ccccc1C(=O)NCC(=O)N/N=C/c1cc(Br)ccc1OC(=O)/C=C\c1ccco1,22,5,?,7.1µM*,3.5µM*
COc1ccc(NC(=S)NCCSc2ccc(C)cc2)c(OC)c1,·,·,6%,·,·
CCOC(=O)c1sc2nc3c(cc2c1N)COC(C)(C)C3,-14,13,-2%,2%,?
CCOc1cc(C(=O)NC(=S)Nc2cccnc2)cc(OCC)c1OCC,25,-4,1%,?,13µM*
CCOC(=O)N1CCN(C(=O)c2ccc3c(=O)n(CCc4ccccc4)c(=S)[nH]c3c2)CC1,·,·,-5%,0%,7.1µM*
Cc1ccc(NC(=O)CCC(=O)Nc2nnc(C3CCCCC3)s2)cc1,-16,5,4%,0%,6%
CC1CCN(S(=O)(=O)c2ccc(C(=O)Nc3nnc(-c4ccccn4)o3)cc2)CC1,8,-2,-3%,-14%,-1%
CC(=O)c1cnc2nc(SCc3cccc(C)c3)nn2c1C,-1,4,33%,21%,?
CCOc1ccc(CN(C)CC(=O)Nc2ccccc2C(=O)NC2CC2)cc1,-10,18,10%,·,·
O=C(Nc1ccc(Br)cc1)c1cccc(S(=O)(=O)Nc2ccc(Br)cc2)c1,·,·,·,7.9µM*,?
CCOC(=O)Cc1csc(NC(=S)NC(=O)c2ccc(Cl)cc2)n1,-1,9,1%,?,7.1µM*
C=CCc1ccc(O)c(-c2ccc(O)c(CC=C)c2)c1,-11,15,-5%,22µM*,?
COc1cnc(-c2ccccn2)nc1Oc1ccc(Cl)cc1,4,-6,-5%,8.9µM*,3.5µM*
Cc1cccc(N=C2NC(=O)/C(=C/c3cccs3)S2)c1,7,-10,-16%,13µM*,?
CCC(=O)/C=C/C1C(C)=CCCC1(C)C (stereo unspecified),·,·,·,-8%,-10%
CC(C)(C)OC(=O)NCCCC[C@H](NC(=O)c1[nH]cnc1C(=O)N[C@@H](Cc1ccccc1)C(=O)OCc1ccccc1)C(=O)OC(C)(C)C,·,·,9%,·,·
CCOc1ccc(-c2[nH]ncc2-c2ccccc2)c(O)c1,-3,12,5%,?,13µM*
Cn1cccc1CNC(=S)Nc1ccccc1F,-6,6,-1%,1%,13µM*
CC(Oc1ccc(F)cc1)C(=O)Nc1ccccc1C(=O)N1CCCCC1 (stereo unspecified),-18,20,-15%,·,·
CCOc1ccccc1/C=N/Nc1cc(C)nc2ccc(C)cc12,-1,6,3%,?,1%[1.91 µM]
Clc1ccccc1/C=N/Nc1cc(N2CCOCC2)ncn1,8,1,18%,?,27%
SMILES,TRPV1 PAM,TRPV1 agonist,uPA surface inh,Gal4-VP16 FLuc,RORgamma inh
C(=N\NC1=Nc2cccc3cccc1c23)/c1ccccc1,2,?,5%,?,2.2µM*
COc1ccc(OC)c(Nc2nc(-c3sc(NC(=O)C(C)(C)C)nc3C)cs2)c1,-7,10,?,11µM*,?
CN1CCN(c2cc(-c3cc(O)c4ncccc4c3)ccn2)CC1,6,1,-58%,·,·
Cc1cccn2cc(COc3cccc([N+](=O)[O-])c3)nc12,-1,3,1%,0%,1%
Cc1ccc(-c2nc(-c3ccccn3)no2)cc1[N+](=O)[O-],-11,17,?,6.3µM*,10µM*
CCc1c2c(nc3ccc4c(c13)OCCO4)-c1nc3ccccc3c(=O)n1C2,·,·,·,13µM*,2.5µM*
Fc1ccccc1CNC(=S)NC1CCCCC1,-12,?,-6%,7.9µM*,5µM*
C/C(=N\NC(=S)NCc1ccccc1)c1ccc(C#N)cc1,4,1,14%,7.1µM*,2.8µM*
COc1ccccc1NC(=O)C(C)OC(=O)CCC1CCCCC1 (stereo unspecified),-17,?,3%,-6%,0%
Cc1ccc(S(=O)(=O)NC(CC(C)C)C(=O)NCc2ccco2)cc1 (stereo unspecified),-1,2,·,-2%,15%
Cc1cccc(NC(=O)CN2CCN(C(=O)c3cncn3-c3ccc(F)cc3)CC2)c1C,-10,1,0%,·,·
CCOc1cccc2cc(-c3cn4cc(C)ccc4n3)c(=O)oc12,-22,0,-3%,?,0.79µM*
C/C(=N\NC(=O)c1cccc(F)c1)c1ccc(Br)s1,-31,?,·,1.3µM*,0.79µM*
Cc1cccc(NC(=S)NCC(c2ccccc2)N(C)C)c1 (stereo unspecified),-12,18,13%,10µM*,3.2µM*
O=C(CN1CCCCC1)Nc1nc(-c2ccc(F)c(F)c2)cs1,-3,-1,1%,-3%,0%
O=C(NC1=NCCS1)c1cccc(OC(F)F)c1,-7,6,?,-29%,11µM*
COC(=O)NC(c1ccccc1)c1c[nH]c2ccccc12 (stereo unspecified),·,·,·,4%,10%
C/C(CCc1ccccc1)=N\NC(=O)CC(=O)NCCc1ccccc1,-3,-1,2%,-7%,-26%
COc1ccc(OC)c(C2=NOC(C(=O)NCc3cccs3)C2)c1 (stereo unspecified),?,0,?,1%,20%
N#C/C(=C(/N)Sc1ccc(N)cc1)c1ccccc1C(F)(F)F,·,·,·,?,41%
COc1cccc(/C=N/NC(=O)COc2cccc3cccnc23)c1O,8,-2,-7%,13µM*,2.2µM*
C=CCNC(=S)NC(=O)c1oc2ccccc2c1C,6,2,1%,?,6.3µM*
